The assay has as its system thyroid hormone receptor (endogenous TRα and TRβ). Further details: species or system GH3-TRE-Luc (rat pituitary); GH3-TRE-Luc luciferase reporter, antagonist mode against 1 nM T3, loss of signal, qHTS.
The mark [1] stands for this setting: read-out: Average AC50 (uM) GH3-TRE-Antag, antagonist mode, 1 nM T3, no GH3 cytotoxicity hit.
[2] abbreviates: read-out: Average AC50 (uM) GH3-TRE-Antag, antagonist mode, 1 nM T3, no GH3 cytotoxicity hit, Average AC50 (uM) GH3-TRE-Antag, 24 h.

The values below come from PMC6792352, “Limited Chemical Structural Diversity Found to Modulate Thyroid Hormone Receptor in the Tox21 Chemical Library” (Environmental Health Perspectives, 2019).

Structures can show the parent of a compound that is named as a salt. Where two headings read alike, the source gives them in different places.

`N=c1c[n+](N2CCOCC2)[n-]o1` [3-Morpholinosydnonimine hydrochloride]: the concentration at half-maximal activity (AC50) under setting [1] was found to be 52.1 µM.

Consider `OCc1c2ccccc2cc2ccccc12` [9-Anthracenemethanol], for which the AC50 under setting [1] is 64.3 µM.

On to `C/C=C\C/C=C/CCCCCCCCOC(C)=O` [(9E,12Z)-9,12-Tetradecadien-1-ol acetate], for which the AC50 under setting [1] came to 68.2 µM.

As for `CC(C)OC(=O)OCOP(=O)(CO[C@H](C)Cn1cnc2c(N)ncnc21)OCOC(=O)OC(C)C` [Tenofovir disoproxil fumarate], the AC50 under setting [1] stood at 24.9 µM.

`CCCOc1ccc(C(=O)OCCN(CC)CC)cc1N` [Proparacaine hydrochloride]: the AC50 under setting [1] is above 50 µM.

Consider `COCc1c(C(C)C)nc(C(C)C)c(/C=C/[C@@H](O)C[C@@H](O)CC(=O)O)c1-c1ccc(F)cc1` [Cerivastatin sodium], for which, under setting [1], the AC50 stood at 13.7 µM.

In the case of `C[C@]12CC[C@@H]3c4ccc(O)cc4CC[C@H]3[C@@H]1CCC2=O` [Estrone], the AC50 under setting [1] worked out at 0.0388 µM.

On to `CCOCN(C(=O)CCl)c1c(C)cccc1CC` [Acetochlor], for which the AC50 under setting [1] was found to be 75.3 µM.

For the compound `CCCCCCOc1ccccc1C(N)=O` [Exalamide], the AC50 under setting [1] was found to be 30.7 µM.

For the compound `c1ccc(CN(Cc2ccccc2)Cc2ccccc2)cc1` [Tribenzylamine], the AC50 under setting [1] stood at 90.8 µM.

Turning to `CC(C)C(O)(c1ccc(OC(F)(F)F)cc1)c1cncnc1` (stereo not shown) [Flurprimidol], the concentration at half-maximal activity (AC50) under setting [1] turned out to be 70.7 µM.

As for `CCCCCCCCCCCC(=O)O` [Dodecanoic acid], the AC50 under setting [1] turned out to be 68.4 µM.

For the compound `CC(=O)O[C@H]1CC[C@@]2(C)C(=CC[C@@H]3[C@@H]2CC[C@]2(C)C(c4cccnc4)=CC[C@@H]32)C1` [Abiraterone acetate], the AC50 under setting [1] was 50 µM.

`CN1CCC(OC(c2ccccc2)c2ccccc2)CC1` [Diphenylpyraline hydrochloride]: under setting [1], the AC50 was found to be 9 µM.

In the case of `Oc1ccc(-c2ccc(O)cc2)cc1` [4,4'-Biphenyldiol], the AC50 under setting [1] came to 34.2 µM.

In the case of `O=P(c1ccccc1)(c1ccccc1)c1ccccc1` [Triphenylphosphine oxide], the half-maximal activity concentration (AC50) under setting [1] is 58.7 µM.

Turning to `C=C(C)CN(CC)c1c([N+](=O)[O-])cc(C(F)(F)F)cc1[N+](=O)[O-]` [Ethalfluralin], the AC50 under setting [1] is above 90 µM.

For the compound `Cc1ccc(C(=O)C(C)CN2CCCCC2)cc1` (stereo not shown) [Tolperisone hydrochloride], the AC50 under setting [1] is above 50 µM.

For the compound `c1ccc2c(c1)ccc1ncccc12` [Benzo(f)quinoline], the AC50 under setting [1] was above 90 µM.

Regarding `CCN(CC)CCCC(C)Nc1c2ccc(Cl)cc2nc2ccc(OC)cc12` (stereo not shown) [Quinacrine dihydrochloride dihydrate], under setting [1], the AC50 came out at 29.4 µM.

Regarding `Cc1nc2ccc(CN(C)c3ccc(C(=O)N[C@@H](CCC(=O)O)C(=O)O)s3)cc2c(=O)[nH]1` [Raltitrexed], the concentration at half-maximal activity (AC50) under setting [1] is 0.18 µM.

As to `CCCCOCCOC(=O)COc1cc(Cl)c(Cl)cc1Cl` [2,4,5-T-butotyl], the AC50 under setting [1] was found to be 80.4 µM.

As for `c1cc2c(c(NC3=NCCN3)c1)CCCC2` [Tramazoline tosylate], the AC50 under setting [1] was found to be 37.5 µM.

Regarding `CN(CC(=O)N1CCOCC1)Cc1c(Cl)cccc1NC(=O)c1ccccc1` [Fominoben hydrochloride], the AC50 under setting [1] is above 50 µM.

Take `O=C(O)C(F)(F)C(F)(F)C(F)(F)C(F)(F)C(F)(F)C(F)(F)C(F)(F)C(F)(F)F` [Perfluorononanoic acid]: the AC50 under setting [1] turned out to be 71.7 µM.

On to `[O-][N+](=Nc1ccccc1)c1ccccc1` [Azoxybenzene], for which the AC50 under setting [1] was above 50 µM.

In the case of `N=C(N)NC(=O)c1nc(Cl)c(N)nc1N` [Amiloride], the AC50 under setting [2] was 16.4 µM.

In the case of `Cc1c(OCC(F)(F)F)ccnc1C[S+]([O-])c1nc2ccccc2[nH]1` (stereo not shown) [Lansoprazole], the AC50 under setting [1] is above 50 µM.

`CCOC(=O)C(C)Oc1ccc(Oc2cnc3cc(Cl)ccc3n2)cc1` (stereo not shown) [Quizalofop-ethyl]: under setting [1], the AC50 was 78.2 µM.

Turning to `CCCCCc1ccc(N)cc1` [4-Pentylaniline], the AC50 under setting [1] worked out at 47.1 µM.

Consider `CCCCOc1ccc(OCCCN2CCOCC2)cc1` [Pramoxine hydrochloride], for which the AC50 under setting [1] is 12.8 µM.

As to `Clc1ccc(Cn2c(CN3CCCC3)nc3ccccc32)cc1` [Clemizole hydrochloride], the AC50 under setting [1] was 13.3 µM.

`C1COC(NC(C2CC2)C2CC2)=N1` [Rilmenidine]: the AC50 under setting [1] came out at 29.6 µM.

In the case of `Cc1cc(-n2c(=O)[nH]c(=O)n(C)c2=O)ccc1Oc1ccc(S(=O)(=O)C(F)(F)F)cc1` [Toltrazuril sulfone], the AC50 under setting [1] was 51.6 µM.

For `Cc1nc(-c2ccc(OCC(C)C)c(C#N)c2)sc1C(=O)O` [Febuxostat], the AC50 under setting [1] amounted to 17.9 µM.

With `CCCc1c(OCCCCc2nnn[nH]2)ccc(C(C)=O)c1O` [Tomelukast], the AC50 under setting [1] worked out at 49.2 µM.

As to `CC/C=C\C/C=C\C/C=C\CCCCCCCC(=O)O` [Linolenic acid], under setting [1], the half-maximal activity concentration (AC50) is above 50 µM.

Regarding `CCO[Si](CC(C)C)(OCC)OCC` [Triethoxy(2-methylpropyl)silane], the AC50 under setting [1] is 66.1 µM.

As for `CC(C)Cc1ccc(C(C)C(=O)O)cc1` (stereo not shown) [Ibuprofen], under setting [1], the AC50 is above 50 µM.

With `C=CC(C)(O)CC/C=C(\C)CCC=C(C)C` (stereo not drawn) [trans-Nerolidol], under setting [1], the AC50 was 9.85 µM.

Take `O=C(/C=C/c1ccccc1)OCc1ccccc1` [Benzyl cinnamate]: the AC50 under setting [1] was above 50 µM.

Turning to `CC[N+](CC)(CC)CCOc1ccc(/C=C/c2ccccc2)cc1` [Stilonium iodide], the AC50 under setting [1] worked out at 27 µM.

As for `CCCCNC(=O)n1c(NC(=O)OC)nc2ccccc21` [Benomyl], the AC50 under setting [1] came out at 8.81 µM.

Take `Nc1ccc(C(=O)Oc2ccccc2)c(O)c1` [Phenyl 4-aminosalicylate]: the AC50 under setting [1] turned out to be 49.5 µM.

Consider `OC(CCCN1CCCCC1)(c1ccccc1)c1ccccc1` [Diphenidol], for which, under setting [1], the AC50 was found to be 19 µM.

`CC1(C)[C@H](C(=O)OCc2coc(Cc3ccccc3)c2)[C@@H]1/C=C1\CCSC1=O` [Kadethrin]: the AC50 under setting [1] came out at 48.4 µM.

`Clc1ccc(C2(Cn3cncn3)CC(Br)CO2)c(Cl)c1` (stereo not shown) [Bromuconazole]: under setting [1], the AC50 came to 72.5 µM.

With `CCOC(=O)C1=NN(c2ccccc2)C(=O)C1` [Ethyl 5-oxo-1-phenyl-4,5-dihydro-1H-pyrazole-3-carboxylate], the AC50 under setting [1] was determined as 47.8 µM.

Consider `C[C@]12CC[C@@H]3c4ccc(O)cc4CC[C@H]3[C@@H]1CC[C@H]2O` [17alpha-Estradiol], for which the AC50 under setting [1] turned out to be 27 µM.

`COc1ccc(-c2coc3cc(O)cc(O)c3c2=O)cc1` [Biochanin A]: under setting [1], the half-maximal activity concentration (AC50) was 67 µM.

Regarding `CCCCCC[n+]1ccccc1` [1-Hexylpyridinium chloride], the AC50 under setting [2] amounted to 71.1 µM.

As for `Cn1cnc2c(F)c(Nc3ccc(Br)cc3Cl)c(C(=O)NOCCO)cc21` [Selumetinib], the AC50 under setting [1] worked out at 12.5 µM.

For `CC(C)c1c(CN(C)C(C)Cc2ccccc2)n(C)n(-c2ccccc2)c1=O` (stereo not shown) [Famprofazone], the AC50 under setting [1] amounted to 13.1 µM.

Turning to `CC(C)[C@H](C(=O)O[C@H](C#N)c1cccc(Oc2ccccc2)c1)c1ccc(Cl)cc1` [Esfenvalerate], the AC50 under setting [1] was found to be 48 µM.

Regarding `O=c1oc2c(O)c(O)cc3c(=O)oc4c(O)c(O)cc1c4c23` [Ellagic acid], the AC50 under setting [1] was 12.9 µM.

Take `Oc1ccc(C(=C(Cl)Cl)c2ccc(O)cc2)cc1` [Bis(4-hydroxyphenyl)-2,2-dichloroethylene]: the AC50 under setting [1] was 38.4 µM.

Consider `CCCC(=O)N1CCCN(c2nc(N)c3cc(OC)c(OC)cc3n2)CC1` [Bunazosin hydrochloride], for which the AC50 under setting [1] is 47.9 µM.

In the case of `O=C1[C@H](CC[C@H](O)c2ccc(F)cc2)[C@@H](c2ccc(O)cc2)N1c1ccc(F)cc1` [Ezetimibe], under setting [1], the AC50 was 33.5 µM.

With `O=C(O)COc1cc(Cl)c(Cl)cc1Cl` [2,4,5-Trichlorophenoxyacetic acid], under setting [1], the AC50 was determined as 70.6 µM.

Regarding `C#C[C@]1(O)CC[C@H]2[C@@H]3CCC4=C(CCC(=O)C4)[C@H]3CC[C@@]21C` [Norethynodrel], the AC50 under setting [1] was 16.4 µM.

Turning to `CCCCCCCCCCCCCCCCCCCCCC(=O)Nc1ccn([C@@H]2O[C@H](CO)[C@@H](O)[C@@H]2O)c(=O)n1` [Enocitabine], under setting [1], the AC50 was found to be 17.3 µM.

Regarding `Cc1ccc2nc(-c3ccc(N)cc3)sc2c1S(=O)(=O)O`, the AC50 under setting [1] came out at 45.2 µM.

For `CCCCNc1c(C(=O)OCC)c(C)nc2c1cnn2CC` [Tracazolate hydrochloride], the concentration at half-maximal activity (AC50) under setting [1] was 42.6 µM.

For the compound `O=c1cc(-c2ccccc2)oc2ccc3ccccc3c12` [5,6-Benzoflavone], the AC50 under setting [1] turned out to be 7.88 µM.

For `NNc1nnc(Cc2ccncc2)c2ccccc12` [Picodralazine], the AC50 under setting [1] is 3.28 µM.

Consider `O=S(=O)(c1cccc2cnccc12)N1CCCNCC1` [Fasudil hydrochloride], for which, under setting [1], the concentration at half-maximal activity (AC50) came out at 30.1 µM.

In the case of `C[C@](N)(Cc1ccc(O)c(O)c1)C(=O)O` [Methyldopa sesquihydrate], the AC50 under setting [1] is above 50 µM.

In the case of `O=C(c1ccc(O)cc1)c1ccc(O)cc1O` [2,4,4'-Trihydroxybenzophenone], under setting [1], the AC50 is above 90 µM.

Take `CCN(CC)CCOC(=O)[C@H](Cc1cccc2ccccc12)C[C@H]1CCCO1` [Nafronyl oxalate]: under setting [1], the half-maximal activity concentration (AC50) came out at 10.7 µM.

Regarding `CCCCCC/C=C\CCCCCCCC(=O)O` [(Z)-Hexadec-9-enoic acid], under setting [1], the AC50 turned out to be 44.5 µM.

In the case of `OCC#CCO` [2-Butyne-1,4-diol], the AC50 under setting [1] is 58.8 µM.

Take `CCCCCCCCCCCCNC(=N)N` [Dodine]: the AC50 under setting [1] turned out to be 2.89 µM.

Turning to `CC/C=C/CCCCCCCCC1CC(=O)OC1=O` (stereo not shown) [(Tetrapropenyl)succinic anhydride], the AC50 under setting [1] came to 65.5 µM.

For the compound `CCCCCCC(=O)O[C@H]1CC[C@H]2[C@@H]3CCc4cc(O)ccc4[C@H]3CC[C@]12C` [Estradiol enanthate], under setting [1], the AC50 was 18.9 µM.

`CCCCCC[n+]1ccccc1` [1-Hexylpyridinium trifluoromethanesulfonate]: the AC50 under setting [2] was found to be 45.4 µM.

Regarding `Nc1c2c(nc3ccccc13)CCCC2` [1,2,3,4-Tetrahydro-9-acridinamine hydrochloride], under setting [2], the AC50 came out at 92.1 µM.

Regarding `OCCOCCN1CCN(C2=Nc3ccccc3Sc3ccccc32)CC1` [Quetiapine fumarate], the AC50 under setting [2] is 23.5 µM.

For the compound `OCCOCCN1CCN(C2=Nc3ccccc3Sc3ccccc32)CC1` [Quetiapine], under setting [2], the AC50 was 34 µM.

Take `N=C(N)NC(=O)c1nc(Cl)c(N)nc1N` [Amiloride hydrochloride]: under setting [2], the AC50 was determined as 56.7 µM.

With `CCCCCCCCn1cc[n+](C)c1` [1-Methyl-3-octylimidazolium chloride], under setting [2], the AC50 is 28.9 µM.

Take `O=C(O)c1cc(I)cc(I)c1I` [2,3,5-Triiodobenzoic acid]: the AC50 under setting [1] is above 100 µM.

Consider `CC[C@H](C)[C@@H](C(=O)O)n1sc2ccccc2c1=O` [(2S,3S)-3-Methyl-2-(3-oxo-1,2-benzothiazol-2(3H)-yl)pentanoic acid], for which the AC50 under setting [1] was above 90 µM.
